SMILES strings stand for the structures. Unmarked numbers belong to inactive results.

The record followed here is the supplement of paper PMC13380429.

One experiment deals with Vero E6 infected with SARS-CoV-2. The experiment can be described thus: inhibition of SARS-CoV-2 cytopathic effect; higher = more antiviral protection, active = above 15. As to conditions: 100 nM; 48 h. For orientation: Protection from cytopathic effect is a common read-out in antiviral testing.
For `COc1ccc(-c2ccc3cc(C(=O)O)ccc3c2)cc1C12CC3CC(CC(C3)C1)C2` [adapalene], the “inhibition of SARS-CoV-2 cytopathic effect” value (from here on “inhibition”) is 2.4%. The same measure, in the same setting: for `CC(=O)Oc1c(C)cc(OCC(O)CNC(C)C)c(C)c1C` (stereo not drawn) [metipranolol] the value was 0.06%; for `CCNC(=O)c1noc(-c2cc(C(C)C)c(O)cc2O)c1-c1ccc(CN2CCOCC2)cc1`, -1.84%. Same read-out and setting: next, `Cc1c(C(=O)N2CCOc3ccc(-c4ccc(N)nc4)cc3C2)ccc(S(C)(=O)=O)c1F`: -0.37%; `CCn1c(=O)[nH]c2cc(Cl)c(Cl)cc21`: 0.73%; `CC(=O)Nc1c(I)c(C(=O)O)c(I)c(N(C)C(C)=O)c1I` [metrizoic-acid]: 0.21%. Same read-out and setting: for `O=C(NCCN1CCC2(CC1)C(=O)NCN2c1cccc(F)c1)c1ccc2ccccc2c1` the value was 1.66%; for `CCn1cc(C(=O)O)c(=O)c2cnc(N3CCCC3)nc21` [piromidic-acid], 0.19%; for `CSc1cc2c(cc1C(F)(F)F)N(C(=O)Nc1cccnc1)CC2`, 1.56%.

In the case of `COc1cc(OC)c2c(=O)[nH]c(-c3cc(C)c(OCCO)c(C)c3)nc2c1` [apabetalone], the “inhibition” value was 2.32%.

Still in this experiment, the particulars now being: 833.33 nM; 48 h.
As to `NS(=O)(=O)c1cc(C(=O)O)c(NCc2ccco2)cc1Cl` [furosemide], the “inhibition” value is 0.41%.

In the case of `CCN1CCCC(OC(=O)C(c2ccccc2)c2ccccc2)C1` (stereo not drawn) [piperidolate], the “inhibition” value was -6.63%. As for `N=C(N)S/C=C\C(=O)O`, the “inhibition” value is -1.03%.

As for `c1ccc(N2CCN(CCCOc3ccc4c(c3)OCO4)CC2)cc1`, the “inhibition” value is -3.5%. On the same count and under the same terms, next, `COc1cc(NC(=O)c2ccc(-c3ccc(Cl)cc3)o2)cc(OC)c1`: 0.19%. Regarding `CC(C)(C)c1cc(NC(=O)Nc2ccc(-c3cn4c(n3)sc3cc(OCCN5CCOCC5)ccc34)cc2)no1` [quizartinib], the “inhibition” value was -4.72%.

Consider `Cc1ccc(S(=O)(=O)Nc2ccc3c(c2)c(C(=O)C(F)(F)F)cn3CC(=O)N[C@@H](CC(C)C)C(=O)O)cc1`, for which the “inhibition” value was 0.8%. Take `CCCCN(CCCC)CC(O)c1cc(Cl)cc2c1-c1ccc(Cl)cc1/C2=C/c1ccc(Cl)cc1` (stereo not drawn) [lumefantrine]: the “inhibition” value was 0.99%. Consider `NCCNc1ccc(NCCN)c2c1C(=O)c1ccncc1C2=O` [pixantrone], for which the “inhibition” value was 1.22%.

In the case of `CCOC(=O)c1ccc(O)cc1` [ethyl-paraben], the “inhibition” value was 0.24%. For `N=C(N)SCCc1c[nH]cn1` [imetit], the “inhibition” value was -2.2%. Same read-out and setting: next, `CN[C@@H]1[C@@H](O)[C@@H](O[C@@H]2[C@@H](O)[C@H](O[C@H]3OC(CN)=CC[C@H]3N)[C@@H](N)C[C@H]2N)OC[C@]1(C)O` [Sisomicin (sulfate)]: -0.63%. Consider `CO[C@@H]1[C@H](O)[C@@H](CO)O[C@H]1n1cnc2c(NC3CCCCC3)ncnc21`, for which the “inhibition” value was 1.46%. Turning to `NC(=O)[C@H]1CCS[C@@H]2C[C@]3(CCCN3C(=O)Cc3ccc(NC(=O)COc4ccc(Cl)cc4Cl)cc3)C(=O)N12`, the “inhibition” value is 0.74%. `CN(C)CCCCSC(=N)N`: the “inhibition” value is 1.23%. As to `C/C(=N\NC(=N)N)c1cc(NC(=O)CCCCCCCCC(=O)Nc2cc(/C(C)=N/NC(=N)N)cc(/C(C)=N/NC(=N)N)c2)cc(/C(C)=N/NC(=N)N)c1` [semapimod], the “inhibition” value is 7.62%. Turning to `C[C@]12CCC(=O)C=C1[C@@H]1C[C@@H]1[C@H]1[C@@H]3[C@@H]4C[C@@H]4[C@@]4(CCC(=O)O4)[C@@]3(C)CC[C@@H]12` [drospirenone], the “inhibition” value was 0.94%.

Turning to `CC(=O)N1N=C(c2ccc(N)cc2)c2cc3c(cc2C[C@H]1C)OCO3` [talampanel], the “inhibition” value is 1.19%.

Consider `O=C(O)C(=O)c1cn(Cc2ccccc2)c2ccc(-c3ccc(OC(F)(F)F)cc3)cc12` [tiplaxtinin], for which the “inhibition” value was 2.13%.

As to `OCCn1cc(-c2ccc3c(c2)CC/C3=N\O)c(-c2ccncc2)n1`, the “inhibition” value was 10.2%.

For the molecule `O=C(O)c1ccc(-n2nc(-c3ccccc3O)nc2-c2ccccc2O)cc1` [deferasirox], the “inhibition” value is -1.58%. As to `CC(C)CCC[C@@H](C)[C@H]1CC[C@H]2[C@@H]3CCC4=CC(=NO)CC[C@]4(C)[C@H]3CC[C@]12C` [olesoxime], the “inhibition” value is -0.32%. Same read-out and setting: next, `Oc1ccc2c(c1)CC[C@H](c1ccccc1)[C@@H]2c1ccc(OCCN2CCCC2)cc1` [lasofoxifene]: -0.28%.
